The results in this text go back to PubChem BioAssay AID2427 (National Center for Advancing Translational Sciences (NCATS), 2010).

Calls of active or inactive are those of the source.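 How the source made its calls: active means melting temperature shift above 3 C; inconclusive means shift above 1 C but not above 3 C; inactive means the rest.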

This experiment concerns the target 15-hydroxyprostaglandin dehydrogenase [NAD(+)] (Homo sapiens) (UniProt P15428). The experiment in a line: Thermal Shift Assay for Inhibitors of HPGD (15-Hydroxyprostaglandin Dehydrogenase). As to conditions: Recombinant HPGD thermal shift, SYPRO orange DSF, at 250 µM, stronger effect = higher value. The procedure: Assay Overview: Human 15-Hydroxyprostaglandin dehydrogenase (HPGD) catalyzes the inactivation of prostaglandin E2, and plays a major role in cancer biology by antagonizing the oncogenic potential of cyclooxygenase type 2 (COX2). Studies to assess the stability of human 15-PGDH in presence of compounds was performed as described (Niesen et al., 2007) with variations. References 1. Myung SJ, Rerko RM, Yan M, Platzer P, Guda K, Dotson A, Lawrence E, Dannenberg AJ, Lovgren AK, Luo G, Pretlow TP, Newman RA, Willis J, Dawson D, Markowitz SD. 15-Hydroxyprostaglandin dehydrogenase is an in vivo suppressor of colon tumorigenesis. Proc Natl Acad Sci U S A. 2006 Aug 8;103(32):12098-102. 2. Yan M, Rerko RM, Platzer P, Dawson D, Willis J, Tong M, Lawrence E, Lutterbaugh J, Lu S, Willson JK, Luo G, Hensold J, Tai HH, Wilson K, Markowitz SD. 15-Hydroxyprostaglandin dehydrogenase, a COX-2 oncogene antagonist, is a TGF-beta-induced suppressor of human gastrointestinal cancers. Proc Natl Acad Sci U S A. 2004 Dec 14;101(50):17468-73. 3. […]
HPGD was diluted to a final assay concentration of 1 uM in 100 mM Tris buffer, pH 8.0, containing 0.01% Tween-20 and 1:1000 SYPRO orange dye. […] Heat denaturation curves were recorded using a RT-PCR instrument (Mx3005p, Agilent) applying a temperature gradient of 2 degree C/min. […]

15-hydroxyprostaglandin dehydrogenase [NAD(+)] (Homo sapiens), sequence (P15428 whole entry, looked up): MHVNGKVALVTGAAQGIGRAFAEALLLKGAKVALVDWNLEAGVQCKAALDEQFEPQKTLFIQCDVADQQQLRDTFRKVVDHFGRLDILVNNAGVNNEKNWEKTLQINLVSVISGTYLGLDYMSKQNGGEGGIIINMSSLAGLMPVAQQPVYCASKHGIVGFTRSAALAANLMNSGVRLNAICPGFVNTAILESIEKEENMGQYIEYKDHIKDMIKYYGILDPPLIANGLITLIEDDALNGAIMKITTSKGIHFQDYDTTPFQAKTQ

Take `O=P1(Nc2ccc(F)cc2)COc2ccccc2OC1`: the thermal shift (delta Tm) is 0.5 C (inactive). Moreover, for the setting “measured here: delta Tm with NADH cofactor”, the thermal shift (delta Tm) turned out to be 3.3 C.
